Results: PubChem BioAssay (NCI)
About 79,000 compounds went through this panel and 15% of them were active in at least one assay; those are over-represented in the sample as a whole. Unmarked numbers belong to inactive results. Active and inactive are the calls of the source. Rule as the data show it: active = growth inhibition above about 70%; inactive = the rest. Where a SMILES comes first, the peptide text is derived from it. The star is where a group is joined. Fmoc = O=C(OCC1c2ccccc2-c2ccccc21)*; Boc = CC(C)(C)OC(=O)*

Experiments:
[1] = NCI Yeast Anticancer Drug Screen. Data for the rad50 strain (AID 155);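 also: 0% = growth of vehicle-only cultures of the same strain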; conditions: S. cerevisiae rad50 strain growth inhibition, stronger effect = higher value
Outline: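 Growth of the mutant yeast was measured after compound exposure and referenced to vehicle-treated cultures.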

[2] = NCI Yeast Anticancer Drug Screen. Data for the mec2-1 strain (AID 157); conditions: S. cerevisiae mec2-1 strain, stronger effect = higher value
Outline: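 Compounds were applied to mec2-1 yeast cells. Their growth was then compared with that of vehicle-treated cultures to give growth inhibition.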

[3] = NCI Yeast Anticancer Drug Screen. Data for the sgs1 mgt1 strain (AID 161);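 also: 0% = growth of cultures given vehicle only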; conditions: S. cerevisiae sgs1 mgt1 strain, stronger effect = higher value
Outline: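 Yeast cells carrying a defined DNA-repair defect were exposed to test compounds. Growth inhibition was measured relative to vehicle-treated controls.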

[4] = NCI Yeast Anticancer Drug Screen. Data for the cln2 rad14 strain (AID 165);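 also: 0% = growth equal to vehicle treated cultures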; conditions: S. cerevisiae cln2 rad14 strain, stronger effect = higher value
Outline: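 Strain: cln2 rad14 yeast, altered in cell cycle control and DNA damage repair. Read-out: growth inhibition vs vehicle.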

[5] = NCI Yeast Anticancer Drug Screen. Data for the bub3 strain (AID 167); conditions: S. cerevisiae bub3 mutant strain, stronger effect = higher value
Outline: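 Whole-cell yeast assay. The mutant strain was incubated with compounds, and growth inhibition was determined by comparison with vehicle-treated cells.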

[6] = NCI Yeast Anticancer Drug Screen. Data for the mlh1 rad18 strain (AID 175); conditions: S. cerevisiae mlh1 rad18 strain growth inhibition, stronger effect = higher value
Outline: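 A repair-deficient yeast strain is exposed to test compound, and growth is scored relative to vehicle-treated controls.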

[7] = at 5.0 µM (retest, dose inferred, filed as 0.5)
[8] = at 50.0 µM (retest, dose inferred, filed as 5.0)

| Structure (SMILES) | growth inhibition [1, 7] | growth inhibition [1, 8] | growth inhibition ([1]; at 50.0 µM) | growth inhibition [2, 7] | growth inhibition [2, 8] | growth inhibition ([2]; at 50.0 µM) | growth inhibition [3, 7] | growth inhibition [3, 8] | growth inhibition ([3]; at 50.0 µM) | growth inhibition [4, 7] | growth inhibition [4, 8] | growth inhibition ([4]; at 50.0 µM) | growth inhibition [5, 7] | growth inhibition [5, 8] | growth inhibition ([5]; at 50.0 µM) | growth inhibition [6, 7] | growth inhibition [6, 8] | growth inhibition ([6]; at 50.0 µM) |
| --- | --- | --- | --- | --- | --- | --- | --- | --- | --- | --- | --- | --- | --- | --- | --- | --- | --- | --- |
| c1ccc(-c2ccc(-c3cnc(-c4ccc(-c5ccccc5)cc4)o3)cc2)cc1 | 4% | 30% | 90.2% (active) | 3% | 46% | 53.4% | 1% | 66% | 93% (active) | -1% | 42% | 41.1% | 8% | 31% | 93.2% (active) | -6% | 64% | 92.8% (active) |
| CCCCCCCSCC1C(=O)C23CC1CCC2C12COC(O)C1C(C)(C)C(O)CC2OC3=O (stereo not given) | -19% | 98% (active) | 91.7% (active) | 1% | 99% (active) | 92.2% (active) | -11% | 98% (active) | 92.2% (active) | 9% | 99% (active) | 90% (active) | -4% | 99% (active) | 89% (active) | -29% | 98% (active) | 63.4% |
| O=C(Oc1c(I)ccccc1=O)c1ccc([N+](=O)[O-])cc1 | 39% | 98% (active) | 99.2% (active) | 57% | 99% (active) | 99.3% (active) | 73% (active) | 99% (active) | 99.3% (active) | 13% | 98% (active) | 99.2% (active) | 21% | 98% (active) | 99% (active) | 94% (active) | 99% (active) | 99.5% (active) |
| COc1ccc(N)c([N+](=O)[O-])c1 | -5% | 13% | 41.8% | 1% | 23% | 58% | -2% | 12% | 69.5% | -1% | 10% | 39% | 2% | 30% | 48.9% | -4% | 31% | 27.9% |
| CS(=O)(=O)N\N=C1/C=C\C(=N/NS(C)(=O)=O)CCc2ccc(cc2)CC1 | -1% | 77% (active) | 86.3% (active) | 7% | 96% (active) | 88.8% (active) | -34% | 92% (active) | 93.3% (active) | -1% | 19% | 39.6% | -4% | 92% (active) | 90% (active) | 5% | 95% (active) | 94.5% (active) |
| Cc1c[nH]c(C(=O)O)c1-c1ccc2c(-c3ccccc3)nc3ccccc3n12 | 14% | 96% (active) | 82.8% (active) | 11% | 99% (active) | 91% (active) | 10% | 99% (active) | 89.4% (active) | 8% | 99% (active) | 89% (active) | 13% | 99% (active) | 85.9% (active) | 12% | 95% (active) | 91.8% (active) |
| C1=CC2OC2CCCCCCCC1 (mixture of isomers) | 7% | 75% (active) | 83.2% (active) | 0% | 80% (active) | 62.5% | 2% | 78% (active) | 84.8% (active) | -2% | 59% | 31.6% | -5% | 73% (active) | 50.7% | 1% | 90% (active) | 70.9% (active) |
| CC(C)(C)OC(=O)NCCCCC(NC(=O)OCC1c2ccccc2-c2ccccc21)C(=O)N1CCCC1C(=O)NCC(N)=O (stereo not drawn) (Fmoc-Lys(Boc)-Pro-Gly-NH2; configuration not given here) | 10% | 98% (active) | 86.8% (active) | 13% | 95% (active) | 94.4% (active) | 5% | 89% (active) | 90.3% (active) | 10% | 91% (active) | 82.8% (active) | -10% | 97% (active) | 93.1% (active) | 19% | 97% (active) | 93.3% (active) |
| O=c1ccc2ccc(Cl)cc2[nH]1 | -9% | 1% | -27.9% | -5% | 16% | -5.9% | -5% | -8% | 8.05% | 17% | 17% | 50% | 4% | 1% | -10.3% | 9% | 20% | 4.8% |
| CC1([N+](=O)[O-])C(=O)C2(N3CCOCC3)CCCC2C1c1ccccc1 (stereo not given) | -9% | 75% (active) | -2% | -7% | 99% (active) | -0.3% | -1% | 90% (active) | 4.95% | 1% | 40% | -7.7% | -12% | 98% (active) | -5.2% | 10% | 96% (active) | 7.65% |
